Experimental findings from the supplement of paper PMC9877034 are described below.

Structures can show the parent of a compound that is named as a salt. In all, about 1,000 compounds were measured (“cFRET/donor change relative to DMSO, normalised to beta-lapachone positive control (supercomplex I-IV assembly)”: median about 0.18, lowest 2% from about -1 on). Only a selection was taken, and the lowest values are over-represented in it overall.

The assay relates to C2C12 (NDUFB8-AcGFP / COX8A-DsRed-Monomer FRET reporter). Description: cFRET/donor change relative to DMSO, normalised to beta-lapachone positive control (supercomplex I-IV assembly) (fraction of beta-lapachone effect); higher = more respiratory supercomplex assembly. Particulars: 40 µM; 24 h. The protocol:
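Cells were treated with 40 uM compound for 24 h and imaged on an IN Cell Analyzer 6000. Corrected FRET was divided by donor signal (cFRET/donor) and measured in two replicate experiments. The score is (mean cFRET/donor of compound - mean DMSO) / (mean beta-lapachone 40 uM - mean DMSO). Compounds flagged for prominent cell death, abnormal morphology or decreased cell number were excluded.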
As for `CCCCC#Cc1nc(NC)c2ncn([C@@H]3O[C@H](CO)[C@@H](O)[C@H]3O)c2n1`, the cFRET/donor change was 0.242.
The value for `CCOC(=O)c1ccc(C#Cc2ccc3c(c2)C(C)(C)CCS3)nc1` [Tazarotene] was 0.454; that for `CCCCCc1ccc(/C=C/C(=O)Nc2cc(Cl)ccc2C(=O)O)cc1` was 0.0865.
`O=C(Nc1ccc2[nH]ncc2c1)C1CCC1` [Rhodblock 6] came in with a cFRET/donor change of 0.156.
The value for `CCOC(=O)[N-]c1c[n+](N2CCOCC2)no1` [Molsidomine] was 0.0144; that for `CC(C)NCC(O)c1ccc(O)c(O)c1` (single isomer, unassigned; (-)) [(-)-Isoproterenol hydrochloride] was 0.53; that for `CCN(CC)CCOc1ccc(Nc2ncc3cc(-c4c(Cl)cccc4Cl)c(=O)n(C)c3n2)cc1` was -5.45.
The value for `COc1cccc(OC)c1-c1cc(C(=O)NC2(C(=O)O)C3CC4CC(C3)CC2C4)nn1-c1ccc(C(=O)N(C)CCCN(C)C)cc1C(C)C` (stereo unspecified) was 0.153.
`NCCS(=O)(=O)O` [Taurine] yielded a cFRET/donor change of -0.02.
The value for `Cn1c(=O)c2[nH]c(C3CCCC3)nc2n(C)c1=O` [8-Cyclopentyl-1,3-dimethylxanthine] was 0.158.
To `O=C1/C(=C/c2cccs2)CC/C1=C\c1cccs1` belongs 0.584.
To `CC(C)(C)NC(=O)[C@@H]1CN(Cc2cccnc2)CCN1C[C@@H](O)C[C@@H](Cc1ccccc1)C(=O)N[C@H]1c2ccccc2C[C@H]1O` [Indinavir sulfate salt hydrate] belongs 0.0944; to `O=Nc1ccc2oc(=O)ccc2c1` [6-Nitroso-1,2-benzopyrone], -1.07.
For the molecule `O=C(O[C@@H]1C[C@@H]2C[C@H]3C[C@H](C1)N2CC3=O)c1c[nH]c2ccccc12` [Dolasetron mesylate hydrate], the cFRET/donor change stood at 0.115.
The value for `Cn1c(=O)c2[nH]c(-c3ccc(S(=O)(=O)O)cc3)nc2n(C)c1=O` [8-(p-Sulfophenyl)theophylline] was 0.086.
To `O=C(c1ccc(OCCCc2c[nH]cn2)cc1)C1CC1` [Ciproxifan hydrochloride] belongs 0.224; to `COc1ccc(/C=C/c2nc(NCCCN(C)C)c3ccccc3n2)cc1`, 0.418; to `COc1cc(/C=C/C(=O)N2CCC=CC2=O)cc(OC)c1OC` [Piperlongumine], -0.315.
The value for `COC(=O)C(C)(N)Cc1ccc(O)cc1` (racemic) [alpha-Methyl-DL-tyrosine methyl ester hydrochloride] was 0.302; that for `CC1=C(C)C(=O)C(CCCCC#CCCCC#CCO)=C(C)C1=O` was 0.121; that for `O=C(Nc1cccnc1)N1CCC(Cc2cccc(Oc3ccc(C(F)(F)F)cn3)c2)CC1` [PF 3845 hydrate] was 0.494.
On to `C=C1C[C@@]23CC[C@H]4[C@@](C)(CCC[C@@]4(C)C(=O)O[C@@H]4O[C@H](CO)[C@@H](O)[C@H](O)[C@H]4O)[C@@H]2CC[C@]1(O[C@@H]1O[C@H](CO)[C@@H](O)[C@H](O)[C@H]1O[C@@H]1O[C@H](CO)[C@@H](O)[C@H](O)[C@H]1O)C3` [Stevioside], for which the cFRET/donor change was 0.0782.
The value for `CCCOc1ccccc1-c1nc2[nH]nnc2c(=O)[nH]1` [Zaprinast] was 0.225; that for `Cc1nc(C#Cc2cccnc2)cs1` [MTEP hydrochloride] was 0.691; that for `Clc1ccc2c(c1)N=C(N1CCNCC1)c1ccccc1N2` [N-Desmethylclozapine] was 0.316.
To `Nc1ccc(CCNc2ncnc3c2ncn3C2OC(CO)C(O)C2O)cc1` (stereo unspecified) [N6-2-(4-Aminophenyl)ethyladenosine] belongs 0.338; to `O=C1CCC(c2ccc(-n3ccnc3)cc2)=NN1` [Imazodan], 0.0699; to `Cn1ccc2cc3c(cc21)CCN3C(=O)Nc1cccnc1`, -0.716.
The value for `CC(C)c1c(C(=O)Nc2ccccc2)c(-c2ccccc2)c(-c2ccc(F)cc2)n1CC[C@@H](O)C[C@@H](O)CC(=O)O` [Atorvastatin calcium salt trihydrate] was -0.0539.
`Cc1cc2c(cc1Cl)N(C(=O)Nc1ccc(Oc3cccnc3C)nc1)CC2` had a cFRET/donor change of -1.37.
The value for `COc1cc(Nc2c(C#N)cnc3cc(OCCCN4CCN(C)CC4)c(OC)cc23)c(Cl)cc1Cl` [Bosutinib] was 0.241; that for `O=C(Nc1cc(C(F)(F)F)cc(C(F)(F)F)c1)Nc1c(Br)cc(Br)cc1-c1nn[nH]n1` was 1.37; that for `NCCC[C@](N)(C(=O)O)C(F)F` (racemic) [DL-alpha-Difluoromethylornithine hydrochloride] was 0.232.
In turn, `Cn1c(=O)c(-c2c(Cl)cccc2Cl)cc2cnc(Nc3ccc(N4CCOCC4)cc3)nc21` showed a cFRET/donor change of -0.227.
The value for `NS(=O)(=O)c1nn2cc(-c3ccccc3)nc2s1` was -0.298; that for `O=c1[nH]c(=O)n(C2CCCO2)cc1F` (stereo unspecified) [Tegafur] was 0.268; that for `COc1ccc(CCNc2nc(N3CCc4cc(OC)c(OC)cc4C3)c3cc(OC)c(OC)cc3n2)cc1OC` was 0.14.
To `Cc1[nH]c(=O)c(C#N)cc1-c1ccc2nccn2c1` [Olprinone hydrochloride] belongs 0.211; to `O=c1ccc2c(OCCCCc3ccccc3)c3ccoc3cc2o1` [Psora-4], 0.396; to `COc1ccc2c(c1)CC[C@@H]1[C@@H]2CC[C@]2(C)[C@@H](NCCCCCCN3C(=O)CCC3=O)CC[C@@H]12`, 0.325.
To `O=C(NOC[C@H](O)CO)c1ccc(F)c(F)c1Nc1ccc(I)cc1F` belongs 0.21; to `NC(=O)C1=CN(C2OC(COP(=O)(O)OP(=O)(O)OC[C@H]3O[C@@H](n4cnc5c(N)ncnc54)C(OP(=O)(O)O)[C@H]3O)C(O)C2O)C=CC1` (stereo partly drawn) [NADPH tetrasodium], -0.198; to `COc1ccc(CCn2nnnc2C2(c3ccc(C)cc3)CC2)cc1` [Mephetyl tetrazole], 0.388.
Turning to `COc1cc2ncnc(Nc3cccc(Cl)c3)c2cc1OC` [Tyrphostin AG 1478], the cFRET/donor change was 0.19.
As for `CCN(CC)C(C)CN1c2ccccc2Sc2ccccc21` (stereo unspecified) [Ethopropazine hydrochloride], the cFRET/donor change was determined as -0.00468.
Turning to `Cc1cc(Nc2ncc3cc(-c4c(Cl)cccc4Cl)c(=O)n(C)c3n2)ccc1F`, the cFRET/donor change stood at -0.253.
The value for `Nc1ccn([C@@H]2O[C@H](CO)[C@@H](O)C2(F)F)c(=O)n1` [Gemcitabine hydrochloride] was 0.261.
The value for `CN1[C@@H]2CC[C@H]1CC(OC(=O)c1c[nH]c3ccccc13)C2` (stereo partly specified) [3-Tropanyl-indole-3-carboxylate hydrochloride] was 0.435.
To `NC1CONC1=O` (racemic) [DL-Cycloserine] belongs 0.397.
Take `C[C@@H](c1ncncc1F)[C@](O)(Cn1cncn1)c1ccc(F)cc1F` [Voriconazole]: the cFRET/donor change came to 0.181.
To `O=C(O)/C=C/c1cnc[nH]1` [4-Imidazoleacrylic acid] belongs 0.18.
To `CC1CCN=C(N)S1` (racemic) [(±)-AMT hydrochloride] belongs 0.00413; to `CCN(c1nc(N)c(C(=O)NC(=N)N)nc1Cl)C(C)C` [5-(N-Ethyl-N-isopropyl)amiloride], -1.88.
The value for `COc1ccc(-c2cc(=O)c3c(O)c(OC)c(OC)cc3o2)cc1O` [Eupatorin] was 0.395; that for `O=c1cc(-c2ccc(O)cc2)oc2cc(O)cc(O)c12` [Apigenin] was -1.74.
With `N=c1ccn2c(n1)O[C@H]1[C@H](O)[C@@H](CO)O[C@H]12` [Ancitabine hydrochloride], the cFRET/donor change was -0.0397.
The value for `Fc1ccc2[nH]c(CN3CCN(c4ccccn4)CC3)cc2c1` was 0.168; that for `O=C(NOCC1CC1)c1cc(Br)c(F)c(F)c1Nc1ccc(I)cc1Cl` was 0.176; that for `CC[C@@]1(O)C(=O)OCc2c1cc1n(c2=O)Cc2cc3c(CN(C)C)c(O)ccc3nc2-1` [Topotecan hydrochloride hydrate] was -3.92.
The value for `CN(CCCOc1ccc(Cc2ccccc2)cc1)CCC(=O)O` was 0.52; that for `CN(C)CCCc1cc(C(=O)Nc2ccc(-c3ccncc3)cc2)ccc1O` was 0.377; that for `O=C1N=C(O)NC1(c1ccccc1)c1ccccc1` [Phenytoin sodium] was 0.149.
`O=C1c2c(O)cc(O)cc2O[C@H](c2ccc(O)c(O)c2)[C@H]1O` (racemic) [(±)-Taxifolin]: the cFRET/donor change was 0.226.
The value for `CCCCN(CC)c1nc(C)nc2c1c(C)cn2-c1c(C)cc(C)cc1C` was 0.353.
`Cn1c(=O)c2[nH]c(-c3ccccc3)nc2n(C)c1=O` [1,3-Dimethyl-8-phenylxanthine] came in with a cFRET/donor change of -1.5.
To `CCCCc1ncc(/C=C(\Cc2cccs2)C(=O)O)n1Cc1ccc(C(=O)O)cc1` [Eprosartan mesylate] belongs -0.151; to `CCOC(=O)[C@@H](N)Cc1ccc(O)c(O)c1` [L-Dopa ethyl ester], -0.101.
To `CN(c1ccccc1CNc1nc(Nc2ccc3c(c2)CC(=O)N3)ncc1C(F)(F)F)S(C)(=O)=O` belongs 0.036.
As for `C[C@H](CCC(=O)NCCS(=O)(=O)O)[C@H]1CC[C@H]2[C@@H]3[C@H](O)C[C@@H]4C[C@H](O)CC[C@]4(C)[C@H]3C[C@H](O)[C@]12C` [Sodium Taurocholate hydrate], the cFRET/donor change is 0.0638.
To `CCCCC1(C2CCCC2)Cc2cc(OCC(=O)O)c(Cl)c(Cl)c2C1=O` (stereo in doubt) [R(+)-Butylindazone] belongs 0.322.
The value for `OCCN1CCN(CCCN2c3ccccc3Sc3ccc(Cl)cc32)CC1` [Perphenazine] was 0.48.
The value for `C=C1C(=O)O[C@H]2[C@H]1CC/C(C)=C/CC[C@@]1(C)O[C@@H]21` [Parthenolide] was 0.366; that for `C[N+](C)(C)CCO.[Br-]` [Choline bromide] was 0.313; that for `CCCCCCCCCCCCCCCC(=O)OC[C@H](COP(=O)(O)OCCNC(=O)[C@H](C)NC(=O)CC[C@@H](NC(=O)[C@H](C)NC(=O)[C@@H](C)O[C@H]1[C@H](O)[C@@H](CO)OC(O)[C@@H]1NC(C)=O)C(N)=O)OC(=O)CCCCCCCCCCCCCCC` (stereo partly specified) [Mifamurtide] was -0.0931.
On to `N[C@H](C(=O)O)[C@H](Cc1ccccc1)C(=O)O` [L-Beta-threo-benzyl-aspartate], for which the cFRET/donor change stood at -0.122.
To `Clc1ccc(C(c2ccccc2Cl)C(Cl)Cl)cc1` (stereo not drawn) [1-(2-Chlorophenyl)-1-(4-chlorophenyl)-2,2-dichloroethane] belongs 0.237; to `NCCCCN` [Putrescine dihydrochloride], 0.0353; to `CN(C)c1ccccc1CN1CCCN(Cc2ccccc2N(C)C)C1c1ccncc1`, 0.598.
To `COc1ccc2[nH]c([S@@+]([O-])Cc3ncc(C)c(OC)c3C)nc2c1` [Esomeprazole magnesium dihydrate] belongs 0.951; to `CCOC(=O)[C@H](CCc1ccccc1)N[C@@H](C)C(=O)N1[C@H](C(=O)O)C[C@H]2CCCC[C@@H]21` [Trandolapril], -0.23; to `O=c1cc(-c2ccccc2)oc2c(O)c(O)ccc12` [7,8-Dihydroxyflavone hydrate], -0.0745.
The value for `CNS(=O)(=O)CCc1ccc2[nH]cc(C3CCN(C)CC3)c2c1` [Naratriptan hydrochloride] was 0.347.
As for `N=C(N)NCCCCN` [Agmatine sulfate], the cFRET/donor change is 0.125.
The value for `CCNC(=O)[C@H]1O[C@@H](n2cnc3c(N)nc(NCCc4ccc(CCC(=O)O)cc4)nc32)[C@H](O)[C@@H]1O` was -0.069; that for `OC[C@H]1O[C@H]([S-])[C@H](O)[C@@H](O)[C@@H]1O.[Au+]` [Aurothioglucose] was -0.0527; that for `CCc1cncnc1N1CCN(Cc2nc3ccc(C(F)(F)F)cc3[nH]2)CC1` was 0.351.
To `Nc1nc2ccc(Cl)cc2n2c(-c3ccccc3)nnc12` belongs -1.23.
Molecule `CC(N)=NCCCC[C@H](N)C(=O)O` [L-N6-(1-Iminoethyl)lysine hydrochloride] showed a cFRET/donor change of -0.0938.
To `NS(=O)(=O)C#Cc1ccccc1` [Pifithrin-mu] belongs 0.551; to `CO[C@H]1C[C@@H]2CC[C@@H](C)[C@@](O)(O2)C(=O)C(=O)N2CCCC[C@H]2C(=O)O[C@H]([C@H](C)C[C@@H]2CC[C@@H](OC(=O)C(C)(CO)CO)[C@H](OC)C2)CC(=O)[C@H](C)/C=C(\C)[C@@H](O)[C@@H](OC)C(=O)[C@H](C)C[C@H](C)/C=C/C=C/C=C/1C` [Temsirolimus], -0.55; to `CC(=O)/C=C1/C(=O)N(C)c2ccccc21` [Supercinnamaldehyde], 0.0218.
